# About 79,000 compounds went through this panel and 15% of them were active in at least one assay; those are over-represented in the sample as a whole. A number with no mark means an inactive call. Active and inactive are the calls of the source. Rule as the data show it: active = growth inhibition above about 70%; inactive = the rest.
# Experiments:
# [1] = NCI Yeast Anticancer Drug Screen. Data for the rad52 strain (AID 147);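 also: 0% = growth of vehicle-treated control cultures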; settings: S. cerevisiae rad52 mutant growth inhibition, hits give high values
# Summary of the method: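 Inhibition of yeast growth, referenced to vehicle controls, was the measured output for a strain with defective DNA damage repair.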
# [2] = NCI Yeast Anticancer Drug Screen. Data for the wt1 strain (AID 149);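 also: 0% = growth of vehicle-treated wt1 cultures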; settings: S. cerevisiae wt1 strain (SPY 50644) growth inhibition, hits give high values
# Summary of the method: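 Yeast wt1 strain exposed to compounds; growth inhibition measured relative to vehicle-treated controls.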
# [3] = NCI Yeast Anticancer Drug Screen. Data for the rad50EPP+ strain (AID 151);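 also: 0% = growth of vehicle-treated control cultures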; settings: S. cerevisiae rad50 mutant strain, hits give high values
# Summary of the method: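 Genetically defined yeast (rad50EPP+, DNA damage repair alteration) is grown with compound, and inhibition of growth is expressed relative to vehicle-treated controls.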
# [4] = NCI Yeast Anticancer Drug Screen. Data for the mgt1 strain (AID 153); settings: S. cerevisiae mgt1 mutant growth inhibition, hits give high values
# Summary of the method: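 In the mgt1 strain, test compounds were added and growth inhibition was determined relative to vehicle-treated controls.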
# [5] = NCI Yeast Anticancer Drug Screen. Data for the rad50 strain (AID 155);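 also: 0% = growth of vehicle-only cultures of the same strain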; settings: S. cerevisiae rad50 strain growth inhibition, hits give high values
# Summary of the method: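 Yeast carrying a defined DNA repair defect were exposed to test compounds, and growth was compared with vehicle-treated controls to give percent inhibition.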
# [6] = NCI Yeast Anticancer Drug Screen. Data for the mec2-1 strain (AID 157); settings: S. cerevisiae mec2-1 strain, hits give high values
# Summary of the method: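 Each compound was tested on mec2-1 yeast, a strain altered in DNA damage repair or cell cycle control. Growth inhibition is reported relative to vehicle.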
# [7] = NCI Yeast Anticancer Drug Screen. Data for the rad14 strain (AID 159);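 also: 0% = growth of vehicle-treated control cultures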; settings: S. cerevisiae rad14 strain growth inhibition, hits give high values
# Summary of the method: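 Yeast cells carrying a defined DNA-repair defect were exposed to compounds, and growth inhibition was calculated relative to vehicle-treated control cultures.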
# [8] = NCI Yeast Anticancer Drug Screen. Data for the sgs1 mgt1 strain (AID 161);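 also: 0% = growth of cultures given vehicle only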; settings: S. cerevisiae sgs1 mgt1 strain, hits give high values
# Summary of the method: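 Read-out: growth inhibition vs vehicle controls. Cells: mutant yeast strain deficient in DNA damage repair.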
# [9] = NCI Yeast Anticancer Drug Screen. Data for the CLN2oe strain (AID 163);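 also: 0% = growth of vehicle-only control cultures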; settings: S. cerevisiae CLN2oe strain, hits give high values
# Summary of the method: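 First, the altered yeast strain was treated with each compound; second, its growth was measured; finally, inhibition was derived by comparison with vehicle controls.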
# [10] = NCI Yeast Anticancer Drug Screen. Data for the cln2 rad14 strain (AID 165);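 also: 0% = growth equal to vehicle treated cultures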; settings: S. cerevisiae cln2 rad14 strain, hits give high values
# Summary of the method: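 Test compounds were added to cln2 rad14 yeast cultures; inhibition of growth was then determined by comparison with vehicle treatment.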
# [11] = NCI Yeast Anticancer Drug Screen. Data for the bub3 strain (AID 167); settings: S. cerevisiae bub3 mutant strain, hits give high values
# Summary of the method: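 Compounds were applied to a genetically altered yeast strain carrying a cell-cycle control defect. Growth inhibition was scored against vehicle-treated controls.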
# [12] = NCI Yeast Anticancer Drug Screen. Data for the wt2 strain (AID 169);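 also: 0% = growth of vehicle-treated yeast cultures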; settings: S. cerevisiae wt2 strain growth inhibition, hits give high values
# Summary of the method: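 The panel's yeast strains carry defined changes in DNA repair or cell cycle genes. Each strain is grown with compound, and growth loss is scored relative to vehicle.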
# [13] = NCI Yeast Anticancer Drug Screen. Data for the mlh1 strain (AID 171);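 also: 0% = growth of vehicle-treated control cultures of the same strain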; settings: S. cerevisiae mlh1 strain growth inhibition, hits give high values
# Summary of the method: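 Inhibition values reflect reduced yeast growth in the presence of compound, referenced to vehicle controls, using a strain chosen for its alteration in DNA repair or cell cycle control.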
# [14] = NCI Yeast Anticancer Drug Screen. Data for the sgs1 strain (AID 173);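 also: 0% = growth of vehicle-only control cultures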; settings: S. cerevisiae sgs1 mutant, hits give high values
# Summary of the method: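 Vehicle-treated cultures served as reference for growth inhibition of a yeast strain altered in DNA damage repair or cell cycle control after compound exposure.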
# [15] = NCI Yeast Anticancer Drug Screen. Data for the mlh1 rad18 strain (AID 175); settings: S. cerevisiae mlh1 rad18 strain growth inhibition, hits give high values
# Summary of the method: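 Inhibition values reflect reduced growth of mutant yeast versus vehicle-treated controls following compound exposure; the mutations affect DNA damage repair.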
# [16] = NCI Yeast Anticancer Drug Screen. Data for the rad18 strain (AID 177); settings: S. cerevisiae rad18 mutant growth inhibition, hits give high values
# Summary of the method: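 Steps: expose repair-mutant yeast to compound; measure growth; express as inhibition relative to vehicle control.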
# [17] = at 5.0 µM (retest, dose inferred, filed as 0.5)
# [18] = at 50.0 µM (retest, dose inferred, filed as 5.0)
structure (smiles),measurement,setting,value
CCOc1ccccc1N=Cc1c2ccccc2cc2ccccc12,growth inhibition,[1]; at 1.2 µM,10%
same,growth inhibition,[1]; at 3.7 µM,28%
same,growth inhibition,[1]; at 11.0 µM,98% (active)
same,growth inhibition,[1]; at 33.0 µM,99% (active)
same,growth inhibition,[1]; at 100.0 µM,99% (active)
same,growth inhibition,[2]; at 1.2 µM,-2%
same,growth inhibition,[2]; at 3.7 µM,26%
same,growth inhibition,[2]; at 11.0 µM,95% (active)
same,growth inhibition,[2]; at 33.0 µM,97% (active)
same,growth inhibition,[2]; at 100.0 µM,95% (active)
same,growth inhibition,[3]; at 1.2 µM,-4%
same,growth inhibition,[3]; at 3.7 µM,24%
same,growth inhibition,[3]; at 11.0 µM,63%
same,growth inhibition,[3]; at 33.0 µM,90% (active)
same,growth inhibition,[3]; at 100.0 µM,89% (active)
same,growth inhibition,[4]; at 1.2 µM,2%
same,growth inhibition,[4]; at 3.7 µM,75% (active)
same,growth inhibition,[4]; at 11.0 µM,97% (active)
same,growth inhibition,[4]; at 33.0 µM,98% (active)
same,growth inhibition,[4]; at 100.0 µM,98% (active)
same,growth inhibition,[5]; at 1.2 µM,1%
same,growth inhibition,[5]; at 3.7 µM,39%
same,growth inhibition,[5]; [17],11%
same,growth inhibition,[5]; at 11.0 µM,97% (active)
same,growth inhibition,[5]; at 33.0 µM,98% (active)
same,growth inhibition,[5]; [18],98% (active)
same,growth inhibition,[5]; at 50.0 µM,88.8% (active)
same,growth inhibition,[5]; at 100.0 µM,97% (active)
same,growth inhibition,[6]; at 1.2 µM,-18%
same,growth inhibition,[6]; at 3.7 µM,33%
same,growth inhibition,[6]; [17],7%
same,growth inhibition,[6]; at 11.0 µM,98% (active)
same,growth inhibition,[6]; at 33.0 µM,98% (active)
same,growth inhibition,[6]; [18],99% (active)
same,growth inhibition,[6]; at 50.0 µM,90.8% (active)
same,growth inhibition,[6]; at 100.0 µM,98% (active)
same,growth inhibition,[7]; at 1.2 µM,-23%
same,growth inhibition,[7]; at 3.7 µM,74% (active)
same,growth inhibition,[7]; at 11.0 µM,98% (active)
same,growth inhibition,[7]; at 33.0 µM,98% (active)
same,growth inhibition,[7]; at 100.0 µM,98% (active)
same,growth inhibition,[8]; [17],-8%
same,growth inhibition,[8]; [18],98% (active)
same,growth inhibition,[8]; at 50.0 µM,90.9% (active)
same,growth inhibition,[9]; at 1.2 µM,18%
same,growth inhibition,[9]; at 3.7 µM,36%
same,growth inhibition,[9]; at 11.0 µM,97% (active)
same,growth inhibition,[9]; at 33.0 µM,98% (active)
same,growth inhibition,[9]; at 100.0 µM,97% (active)
same,growth inhibition,[10]; [17],44%
same,growth inhibition,[10]; [18],98% (active)
same,growth inhibition,[10]; at 50.0 µM,58.6%
same,growth inhibition,[11]; at 1.2 µM,4%
same,growth inhibition,[11]; at 3.7 µM,34%
same,growth inhibition,[11]; [17],37%
same,growth inhibition,[11]; at 11.0 µM,96% (active)
same,growth inhibition,[11]; at 33.0 µM,98% (active)
same,growth inhibition,[11]; [18],99% (active)
same,growth inhibition,[11]; at 50.0 µM,89.9% (active)
same,growth inhibition,[11]; at 100.0 µM,97% (active)
same,growth inhibition,[12]; at 1.2 µM,-4%
same,growth inhibition,[12]; at 3.7 µM,34%
same,growth inhibition,[12]; at 11.0 µM,96% (active)
same,growth inhibition,[12]; at 33.0 µM,98% (active)
same,growth inhibition,[12]; at 100.0 µM,97% (active)
same,growth inhibition,[13]; at 1.2 µM,18%
same,growth inhibition,[13]; at 3.7 µM,56%
same,growth inhibition,[13]; at 11.0 µM,97% (active)
same,growth inhibition,[13]; at 33.0 µM,98% (active)
same,growth inhibition,[13]; at 100.0 µM,97% (active)
same,growth inhibition,[14]; at 1.2 µM,-18%
same,growth inhibition,[14]; at 3.7 µM,24%
same,growth inhibition,[14]; at 11.0 µM,96% (active)
same,growth inhibition,[14]; at 33.0 µM,97% (active)
same,growth inhibition,[14]; at 100.0 µM,96% (active)
same,growth inhibition,[15]; [17],38%
same,growth inhibition,[15]; [18],98% (active)
same,growth inhibition,[15]; at 50.0 µM,86.5% (active)
same,growth inhibition,[16]; at 1.2 µM,-3%
same,growth inhibition,[16]; at 3.7 µM,21%
same,growth inhibition,[16]; at 11.0 µM,97% (active)
same,growth inhibition,[16]; at 33.0 µM,98% (active)
same,growth inhibition,[16]; at 100.0 µM,97% (active)
COC(=O)C1=C(C(=O)OC)C(C(=O)OC)C(C(=O)OC)C(C(=O)OC)(C(=O)OC)C(C(=O)OC)=C1C(=O)OC (stereo unspecified),growth inhibition,[1]; at 1.2 µM,-2%
same,growth inhibition,[1]; at 3.7 µM,-6%
same,growth inhibition,[1]; at 11.0 µM,5%
same,growth inhibition,[1]; at 33.0 µM,20%
same,growth inhibition,[1]; at 100.0 µM,46%
same,growth inhibition,[2]; at 1.2 µM,-11%
same,growth inhibition,[2]; at 3.7 µM,-13%
same,growth inhibition,[2]; at 11.0 µM,-25%
same,growth inhibition,[2]; at 33.0 µM,1%
same,growth inhibition,[2]; at 100.0 µM,39%
same,growth inhibition,[3]; at 1.2 µM,-4%
same,growth inhibition,[3]; at 3.7 µM,-4%
same,growth inhibition,[3]; at 11.0 µM,-4%
same,growth inhibition,[3]; at 33.0 µM,1%
same,growth inhibition,[3]; at 100.0 µM,27%
same,growth inhibition,[4]; at 1.2 µM,-18%
same,growth inhibition,[4]; at 3.7 µM,-19%
same,growth inhibition,[4]; at 11.0 µM,-17%
same,growth inhibition,[4]; at 33.0 µM,13%
same,growth inhibition,[4]; at 100.0 µM,62%
same,growth inhibition,[5]; at 1.2 µM,-10%
same,growth inhibition,[5]; at 3.7 µM,-14%
same,growth inhibition,[5]; [17],25%
same,growth inhibition,[5]; at 11.0 µM,7%
same,growth inhibition,[5]; at 33.0 µM,25%
same,growth inhibition,[5]; [18],93% (active)
same,growth inhibition,[5]; at 50.0 µM,77.9% (active)
same,growth inhibition,[5]; at 100.0 µM,62%
same,growth inhibition,[6]; at 1.2 µM,-13%
same,growth inhibition,[6]; at 3.7 µM,-14%
same,growth inhibition,[6]; [17],20%
same,growth inhibition,[6]; at 11.0 µM,1%
same,growth inhibition,[6]; at 33.0 µM,16%
same,growth inhibition,[6]; [18],94% (active)
same,growth inhibition,[6]; at 50.0 µM,60.5%
same,growth inhibition,[6]; at 100.0 µM,55%
same,growth inhibition,[7]; at 1.2 µM,-16%
same,growth inhibition,[7]; at 3.7 µM,-20%
same,growth inhibition,[7]; at 11.0 µM,-11%
same,growth inhibition,[7]; at 33.0 µM,14%
same,growth inhibition,[7]; at 100.0 µM,73% (active)
same,growth inhibition,[8]; [17],96% (active)
same,growth inhibition,[8]; [18],99% (active)
same,growth inhibition,[8]; at 50.0 µM,80.1% (active)
same,growth inhibition,[9]; at 1.2 µM,-11%
same,growth inhibition,[9]; at 3.7 µM,-21%
same,growth inhibition,[9]; at 11.0 µM,-26%
same,growth inhibition,[9]; at 33.0 µM,-7%
same,growth inhibition,[9]; at 100.0 µM,-1%
same,growth inhibition,[10]; [17],88% (active)
same,growth inhibition,[10]; [18],97% (active)
same,growth inhibition,[10]; at 50.0 µM,33%
same,growth inhibition,[11]; at 1.2 µM,-13%
same,growth inhibition,[11]; at 3.7 µM,-13%
same,growth inhibition,[11]; [17],95% (active)
same,growth inhibition,[11]; at 11.0 µM,-22%
same,growth inhibition,[11]; at 33.0 µM,18%
same,growth inhibition,[11]; [18],99% (active)
same,growth inhibition,[11]; at 50.0 µM,54.5%
same,growth inhibition,[11]; at 100.0 µM,35%
same,growth inhibition,[12]; at 1.2 µM,-22%
same,growth inhibition,[12]; at 3.7 µM,-18%
same,growth inhibition,[12]; at 11.0 µM,-17%
same,growth inhibition,[12]; at 33.0 µM,1%
same,growth inhibition,[12]; at 100.0 µM,58%
same,growth inhibition,[13]; at 1.2 µM,-16%
same,growth inhibition,[13]; at 3.7 µM,-23%
same,growth inhibition,[13]; at 11.0 µM,-18%
same,growth inhibition,[13]; at 33.0 µM,-1%
same,growth inhibition,[13]; at 100.0 µM,39%
same,growth inhibition,[14]; at 1.2 µM,-18%
same,growth inhibition,[14]; at 3.7 µM,-11%
same,growth inhibition,[14]; at 11.0 µM,-7%
same,growth inhibition,[14]; at 33.0 µM,18%
same,growth inhibition,[14]; at 100.0 µM,60%
same,growth inhibition,[15]; [17],26%
same,growth inhibition,[15]; [18],87% (active)
same,growth inhibition,[15]; at 50.0 µM,67.4%
same,growth inhibition,[16]; at 1.2 µM,-20%
same,growth inhibition,[16]; at 3.7 µM,-21%
same,growth inhibition,[16]; at 11.0 µM,-5%
same,growth inhibition,[16]; at 33.0 µM,17%
same,growth inhibition,[16]; at 100.0 µM,51%
